The values below come from PubChem BioAssay (NCI).

The panel holds about 83,000 compounds, 20% with a hit somewhere; the sample as a whole holds those more often.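 Single-dose data. Exposure time 48 hours. Values below 10 considered active.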 Unmarked numbers belong to inactive results. Calls of active or inactive are those of the source.

Test systems include DU-145 prostate; K-562 leukemia; MALME-3M melanoma; MDA-MB-231 breast; RXF 393 renal; SF-268 CNS; SF-295 CNS; SF-539 CNS; UACC-257 melanoma; M14 melanoma; HCT-15 colon; HT29 colon; SNB-75 CNS; SNB-19 CNS; U251 CNS; PC-3 prostate; SK-MEL-5 melanoma; UACC-62 melanoma; LOX IMVI melanoma; SK-MEL-28 melanoma.
Assay in all cases: NCI-60 one-dose screen, 48 h (100 = growth as untreated, 0 = no growth, -100 = all killed)
What all share (conditions): 10 µM unless noted

Take `Cc1ccc(-c2nc(N3CCCNCC3)c3oc(-c4ccccc4)nc3n2)cc1`: the growth in the experiment with DU-145 prostate was -15.2% (active); in the experiment on K-562 leukemia, -63.6% (active); in the experiment with MALME-3M melanoma it was -92.4% (active); in the experiment with MDA-MB-231 breast it was -91.7% (active); in the experiment with RXF 393 renal, -74.3% (active); in the experiment on SF-268 CNS, -42.9% (active). The growth with SF-295 CNS is -89.6% (active); in the experiment on SF-539 CNS it was -91.4% (active); in the experiment with UACC-257 melanoma it was -82.2% (active); with M14 melanoma, -94.7% (active); with HCT-15 colon, -85.1% (active); in the experiment with HT29 colon, -82.8% (active). Also, the growth with SNB-75 CNS was -67.3% (active); with SNB-19 CNS, 8.75% (active); in the experiment on U251 CNS, -85.9% (active); in the experiment on PC-3 prostate, -88.7% (active); with SK-MEL-5 melanoma, -93.4% (active); in the experiment on UACC-62 melanoma, -91.8% (active). The growth was -91.6% (active) with LOX IMVI melanoma and -93.4% (active) in the experiment on SK-MEL-28 melanoma.

For `C=CCN=c1sc2c(n1NC(=O)c1cc3ccc1CCc1ccc(cc1)CC3)C(=O)c1ccccc1C2=O`, the growth was -90.7% (active) in the experiment on DU-145 prostate; -12.3% (active) in the experiment with K-562 leukemia; -88.6% (active) with MALME-3M melanoma; -6.76% (active) in the experiment on MDA-MB-231 breast; -26.3% (active) in the experiment on RXF 393 renal; 8.79% (active) in the experiment on SF-268 CNS. For the same compound, the growth in the experiment on SF-295 CNS is 69.2%; with SF-539 CNS it was -98.3% (active); in the experiment with UACC-257 melanoma, -72.6% (active); in the experiment with M14 melanoma, -93.9% (active); with HCT-15 colon, -68.3% (active); in the experiment on HT29 colon, 26.1%. Moreover, the growth is -94.6% (active) with SNB-75 CNS; 4.59% (active) in the experiment with SNB-19 CNS; 0.221% (active) in the experiment on U251 CNS; 0.37% (active) with PC-3 prostate; -98.5% (active) with SK-MEL-5 melanoma; -36% (active) with UACC-62 melanoma. The growth with LOX IMVI melanoma was -80.3% (active); in the experiment with SK-MEL-28 melanoma, -35.4% (active).

For `COC(=O)/C=C1/SC(=Nc2cccc(OC)c2)N(CCc2c[nH]c3ccc(O)cc23)C1=O`, the growth with DU-145 prostate is 33.1%; in the experiment on K-562 leukemia it was 34.1%; with MALME-3M melanoma, 79.5%; in the experiment with MDA-MB-231 breast, 66.6%; in the experiment with RXF 393 renal, 52.6%; with SF-268 CNS, 67%. For the same compound, the growth is 81.4% with SF-295 CNS; 72.4% in the experiment on SF-539 CNS; 57.7% in the experiment on UACC-257 melanoma; 51.3% with M14 melanoma; 26.4% with HCT-15 colon; 92% in the experiment with HT29 colon. Besides, the growth in the experiment on SNB-75 CNS is 71%; in the experiment on SNB-19 CNS, 54.3%; with U251 CNS it was 45.4%; in the experiment on PC-3 prostate it was 46%; in the experiment with SK-MEL-5 melanoma it was 63.6%; in the experiment with UACC-62 melanoma, 53.4%. Further, the growth is 23.5% with LOX IMVI melanoma and 70.9% in the experiment on SK-MEL-28 melanoma.

With `c1cnc2c(-c3nc4ccc5[nH]ncc5c4c4c3CCCC4)c[nH]c2c1`, the growth is 27.7% in the experiment on DU-145 prostate; 21% in the experiment with K-562 leukemia; 63.8% in the experiment on MALME-3M melanoma; 30.7% in the experiment with MDA-MB-231 breast; 42.7% in the experiment on RXF 393 renal; 40.4% in the experiment with SF-268 CNS. For the same compound, the growth was 32.1% in the experiment on SF-295 CNS; 42.9% in the experiment with SF-539 CNS; 98.3% with UACC-257 melanoma; 59% with M14 melanoma; 43.9% with HCT-15 colon; 14.9% in the experiment on HT29 colon. In addition, the growth in the experiment on SNB-75 CNS is 57.8%; in the experiment on SNB-19 CNS, 29.8%; in the experiment on U251 CNS, 29.8%; in the experiment on PC-3 prostate, 27.5%; in the experiment with SK-MEL-5 melanoma it was 56.4%; with UACC-62 melanoma, 45.8%. Moreover, the growth in the experiment on LOX IMVI melanoma was 19.6%; in the experiment on SK-MEL-28 melanoma, 88.8%.

`COC12C=C/C(=C(/C(=O)OCc3ccncn3)C(=O)CCCCCCCCC3(OC)C=C/C(=C(/C(=O)OCc4ccncn4)C(=O)CCCCCCCC1)O3)O2`: the growth with DU-145 prostate was -41.8% (active); with K-562 leukemia, -5.58% (active); with MALME-3M melanoma it was -54.3% (active); in the experiment with MDA-MB-231 breast, 10.6%; in the experiment with RXF 393 renal, -77.3% (active); with SF-268 CNS, -3.7% (active). In addition, the growth in the experiment with SF-295 CNS is -15.9% (active); with SF-539 CNS, -18.2% (active); in the experiment on UACC-257 melanoma, 4.41% (active); in the experiment on M14 melanoma, -22.1% (active); in the experiment on HCT-15 colon, -28.5% (active); in the experiment with HT29 colon, 12.5%. The growth is 48.7% in the experiment with SNB-75 CNS; 7.75% (active) with SNB-19 CNS; 0.453% (active) with U251 CNS; -36.7% (active) in the experiment on PC-3 prostate; -88.1% (active) with SK-MEL-5 melanoma; -47.4% (active) with UACC-62 melanoma. Also, the values for the growth in the experiment with LOX IMVI melanoma and in the experiment on SK-MEL-28 melanoma were -54.8% (active) and -19.2% (active), respectively.

For the compound `Nc1ncnc2c1C(c1ccccc1)c1ccc3ccccc3c1O2` (stereo not given), the growth in the experiment on DU-145 prostate was 99.8%; with K-562 leukemia, 70%; in the experiment on MALME-3M melanoma it was 110%; in the experiment with MDA-MB-231 breast, 89.1%; in the experiment with RXF 393 renal, 104%; in the experiment on SF-268 CNS it was 84.7%. Moreover, the growth is 88% with SF-295 CNS; 90.7% in the experiment with SF-539 CNS; 79.7% in the experiment with UACC-257 melanoma; 95.8% in the experiment on M14 melanoma; 96.5% in the experiment with HCT-15 colon; 92.5% in the experiment with HT29 colon. Moreover, the growth in the experiment on SNB-75 CNS is 64.7%; with SNB-19 CNS it was 80.7%; with U251 CNS, 86.4%; in the experiment with PC-3 prostate it was 70.5%; in the experiment on SK-MEL-5 melanoma, 77.7%; in the experiment on UACC-62 melanoma, 68.5%. The growth with LOX IMVI melanoma was 72.1%; with SK-MEL-28 melanoma it was 103%.

In the case of `COc1ccc(C(=O)N2c3ccccc3Sc3ccccc32)c(OC)c1`, the growth was 9.99% (active) in the experiment on DU-145 prostate; 10.5% in the experiment with K-562 leukemia; 66.9% with MALME-3M melanoma; 38.4% in the experiment on MDA-MB-231 breast; -0.69% (active) with RXF 393 renal; 36.6% in the experiment with SF-268 CNS. The growth was 11.6% in the experiment on SF-295 CNS; -18.8% (active) with SF-539 CNS; 77% in the experiment with UACC-257 melanoma; -9.55% (active) in the experiment with M14 melanoma; 19.2% in the experiment on HCT-15 colon; -0.815% (active) with HT29 colon. Further, the growth with SNB-75 CNS was 18.5%; with SNB-19 CNS, 31.7%; with U251 CNS, 24.5%; in the experiment with PC-3 prostate it was 10.5%; with SK-MEL-5 melanoma, 19%; with UACC-62 melanoma, 13.8%. Moreover, the figures for the growth in the experiment with LOX IMVI melanoma and with SK-MEL-28 melanoma were 37.8% and 57.9%, respectively.

For the compound `CCCCC1=C(P(=O)(O)O)N[C@H](C(=O)O)CS1`, the growth in the experiment on DU-145 prostate was 104%; in the experiment with K-562 leukemia, 93.1%; in the experiment with MALME-3M melanoma, 96.3%; with MDA-MB-231 breast it was 90.6%; in the experiment on RXF 393 renal, 93.5%; in the experiment with SF-268 CNS, 98.6%. Also, the growth with SF-295 CNS is 85.9%; with SF-539 CNS, 93.1%; in the experiment on UACC-257 melanoma, 86.6%; with M14 melanoma, 92.7%; in the experiment with HCT-15 colon, 87.9%; with HT29 colon it was 95.3%. For the same compound, the growth in the experiment with SNB-75 CNS was 104%; in the experiment with SNB-19 CNS, 89%; in the experiment on U251 CNS it was 94.2%; with PC-3 prostate, 90%; in the experiment with SK-MEL-5 melanoma, 98.8%; with UACC-62 melanoma, 85.1%. The growth in the experiment on LOX IMVI melanoma was 92.4%; in the experiment with SK-MEL-28 melanoma, 89.7%.
